PubChem BioAssay
Calls of active or inactive are those of the source.

Assays:
[1] = compounds binding Alexa647 anti-His antibody – biochemical, small-molecule microarray, 635 nm fluorescence, artefact control for SMM control protein annotation, primary screen (AID 1128); details: higher = more signal;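 also: score merges feature fluorescence with signal-to-noise for each printed compound spot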
[2] = tested on: Human papillomavirus type 1a E7 protein (residues 1-88); assay: HPV1a E7 small-molecule binders, primary screen, biochemical, small-molecule microarray, residues 1-88, 635 nm (AID 1129); details: small-molecule microarray binding, fluorescence 635 nm; higher = more signal
[3] = target: Focal adhesion kinase 1 (Homo sapiens) (UniProt Q05397); assay: PTK2 protein binding on printed compound slides – biochemical, small-molecule microarray, 635/667 nm fluorescence, BSA, DTT, primary screen (AID 1130); details: 635 nm fluorescence, higher = more signal;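 also: composite of spot emission at 667 nm and signal to noise over triplicate slides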
[4] = tested on: Fibrinogen (Alexa647-labelled); assay: Alexa647-fibrinogen binding to printed small molecules – biochemical, small-molecule microarray, 635/667 nm fluorescence, artefact control for SMM control-protein annotation, profiling panel (AID 1131); details: fibrinogen-A647 binding fluorescence, higher = more signal;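 also: z-score merges 667 nm fluorescence with per-spot signal-to-noise over triplicate slides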
[5] = target: Follistatin (Homo sapiens) (UniProt P19883); assay: FST protein binding to printed compounds – biochemical, small-molecule microarray, 635/667 nm fluorescence, primary screen (AID 1132); details: 635 nm fluorescence, higher = more signal
[6] = target: Fibroblast growth factor 2 (Homo sapiens) (UniProt P09038); assay: basic fibroblast growth factor binding to printed compounds – biochemical, small-molecule microarray, 635/667 nm fluorescence, primary screen (AID 1133); details: FGF2, fluorescence 635/667, higher = more signal
[7] = JC-1 mitochondrial potential readout, lung cancer cells – cell-based, A549, JC-1 fluorescence, basal, 24 h, 100 nL, profiling panel (AID 1138); details: higher = more signal;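 also: A549 lung adenocarcinoma cells under basal conditions with no added stimulus; test concentration not given here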
[8] = tested on: Lefty1; assay: Lefty1 protein binding to printed compounds – biochemical, small-molecule microarray, 635/667 nm fluorescence, primary screen (AID 1139); details: fluorescence 635/667, higher = more signal
[9] = tested on: wheat germ agglutinin (Triticum aestivum), Alexa647-labelled; assay: Alexa647-WGA lectin binding to printed small molecules – biochemical, small-molecule microarray, 635/667 nm fluorescence, artefact control for SMM control-protein annotation, profiling panel (AID 1140); details: WGA-A647 binding, 635 nm fluorescence, higher = more signal;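 also: score merges 667 nm feature emission with signal to noise over triplicate slides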
[10] = target: Luciferin 4-monooxygenase (Photinus pyralis) (UniProt P08659); assay: inhibition of purified Photinus pyralis luciferase – biochemical, luminescence, purified enzyme, 2006 set, primary screen (AID 1141); details: purified firefly luciferase, SteadyGlo luminescence, 30 min; higher = more signal, called active from +8 up or from −8 down;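 also: cell-free assay with purified firefly luciferase at 100 ng per well in PBS; test concentration not given here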
Luciferin 4-monooxygenase (Photinus pyralis), sequence (P08659 whole entry, looked up): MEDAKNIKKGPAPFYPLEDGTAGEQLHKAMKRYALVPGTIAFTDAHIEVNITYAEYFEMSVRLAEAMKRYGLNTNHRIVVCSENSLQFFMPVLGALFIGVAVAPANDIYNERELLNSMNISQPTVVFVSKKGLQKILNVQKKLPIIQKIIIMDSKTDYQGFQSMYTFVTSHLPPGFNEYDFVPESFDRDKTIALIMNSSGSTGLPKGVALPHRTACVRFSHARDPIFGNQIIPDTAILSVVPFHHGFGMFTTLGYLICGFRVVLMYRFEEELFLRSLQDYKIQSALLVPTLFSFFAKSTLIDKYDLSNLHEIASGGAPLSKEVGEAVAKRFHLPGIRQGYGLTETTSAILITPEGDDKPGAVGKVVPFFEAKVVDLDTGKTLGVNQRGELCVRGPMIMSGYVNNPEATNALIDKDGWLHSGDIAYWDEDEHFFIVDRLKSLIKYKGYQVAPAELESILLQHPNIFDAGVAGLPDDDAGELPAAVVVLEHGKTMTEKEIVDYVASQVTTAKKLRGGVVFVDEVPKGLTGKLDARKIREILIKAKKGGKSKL

Fibroblast growth factor 2 (Homo sapiens), sequence (P09038 whole entry, looked up): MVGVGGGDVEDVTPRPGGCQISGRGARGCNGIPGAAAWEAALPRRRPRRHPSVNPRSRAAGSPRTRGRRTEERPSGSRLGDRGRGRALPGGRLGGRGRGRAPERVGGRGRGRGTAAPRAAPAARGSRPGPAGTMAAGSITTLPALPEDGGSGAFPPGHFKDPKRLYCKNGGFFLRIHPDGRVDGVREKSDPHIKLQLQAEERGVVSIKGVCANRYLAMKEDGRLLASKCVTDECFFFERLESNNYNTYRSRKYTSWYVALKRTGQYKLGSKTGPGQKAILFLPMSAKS
Follistatin (Homo sapiens), sequence (P19883 whole entry, looked up): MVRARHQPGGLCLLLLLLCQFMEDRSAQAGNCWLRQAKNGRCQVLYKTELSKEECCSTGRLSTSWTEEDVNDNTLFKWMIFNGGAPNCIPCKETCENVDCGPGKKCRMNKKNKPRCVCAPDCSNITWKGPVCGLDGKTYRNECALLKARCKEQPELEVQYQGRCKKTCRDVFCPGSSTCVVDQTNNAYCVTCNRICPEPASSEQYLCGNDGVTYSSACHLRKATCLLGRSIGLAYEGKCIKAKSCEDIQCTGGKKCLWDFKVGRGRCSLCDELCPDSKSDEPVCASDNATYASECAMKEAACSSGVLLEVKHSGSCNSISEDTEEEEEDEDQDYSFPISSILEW
Focal adhesion kinase 1 (Homo sapiens), sequence (Q05397 whole entry, looked up): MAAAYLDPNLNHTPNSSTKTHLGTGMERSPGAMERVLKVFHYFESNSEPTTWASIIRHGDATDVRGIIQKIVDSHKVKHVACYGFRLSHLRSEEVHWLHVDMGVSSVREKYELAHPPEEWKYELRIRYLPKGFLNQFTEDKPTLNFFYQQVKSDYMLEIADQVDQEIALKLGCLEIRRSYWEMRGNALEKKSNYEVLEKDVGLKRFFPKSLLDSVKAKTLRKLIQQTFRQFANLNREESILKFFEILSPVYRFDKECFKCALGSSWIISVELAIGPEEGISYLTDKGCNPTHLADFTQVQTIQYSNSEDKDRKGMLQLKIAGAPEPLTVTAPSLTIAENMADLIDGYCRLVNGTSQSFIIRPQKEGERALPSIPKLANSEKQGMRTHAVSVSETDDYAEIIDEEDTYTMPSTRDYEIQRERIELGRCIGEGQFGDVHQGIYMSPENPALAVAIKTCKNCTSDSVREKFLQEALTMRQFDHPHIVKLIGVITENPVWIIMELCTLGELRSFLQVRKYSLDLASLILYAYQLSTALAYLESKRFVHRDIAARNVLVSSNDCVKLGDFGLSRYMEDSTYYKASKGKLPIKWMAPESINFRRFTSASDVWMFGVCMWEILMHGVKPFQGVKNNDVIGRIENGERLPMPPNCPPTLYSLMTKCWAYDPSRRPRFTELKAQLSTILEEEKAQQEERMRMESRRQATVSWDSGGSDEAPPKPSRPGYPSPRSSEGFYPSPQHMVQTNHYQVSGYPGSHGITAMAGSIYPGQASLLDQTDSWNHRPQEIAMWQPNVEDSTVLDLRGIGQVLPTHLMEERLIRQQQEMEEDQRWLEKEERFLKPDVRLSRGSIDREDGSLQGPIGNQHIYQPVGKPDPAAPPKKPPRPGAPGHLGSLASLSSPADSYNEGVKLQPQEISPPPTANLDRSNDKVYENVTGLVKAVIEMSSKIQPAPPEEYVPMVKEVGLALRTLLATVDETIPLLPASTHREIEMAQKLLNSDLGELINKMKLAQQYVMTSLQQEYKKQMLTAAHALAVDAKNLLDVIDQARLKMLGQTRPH

CCOC(=O)C[C@H]1[C@H](OC(=O)c2ccc(-c3ccccc3)cc2)[C@@H](NC(=O)c2ccc(-c3ccccc3)cc2)c2cc(OCCCO)ccc2N1C(=O)c1ccccc1
composite z-score [1]: 0.0004
composite z-score [2]: 1.09
composite z-score [3]: 1.03
composite z-score [4]: 0.856
composite z-score [5]: 0.627
composite z-score [6]: 0.64
z-score [7]: 0.392
composite z-score [8]: 0.627
composite z-score [9]: 0.792
z-score [10]: -0.339 (inactive)

C[N+](C)(C)CCCC[C@@H]1NC(=O)[C@H]2C[C@@H](C(=O)O)[C@@H](c3ccc(O)cc3)N2C1=O
composite z-score [1]: 1.04
composite z-score [2]: 0.123
composite z-score [3]: -0.216
composite z-score [4]: -0.223
composite z-score [5]: 0.864
composite z-score [6]: 0.948
z-score [7]: 1.49
composite z-score [8]: 0.155
composite z-score [9]: -0.185
z-score [10]: -1.93 (inactive)

CCN1C(=O)C2CC(=O)C3C(CN(S(=O)(=O)c4ccc(C)cc4)C3c3ccc(C)cc3)C2C1=O (stereo not given)
composite z-score [1]: 1.98
composite z-score [2]: 1.18
composite z-score [3]: 1.09
composite z-score [4]: -0.38
composite z-score [5]: -0.238
composite z-score [6]: -0.315
z-score [7]: 0.0148
composite z-score [8]: -0.573
composite z-score [9]: -0.0147
z-score [10]: 0.12 (inactive)

Cc1ccc(S[C@]2(C(=O)NCCN3CCOCC3)CC(=O)N(C(C)C)[C@@H]2c2ccc(CO)cc2I)cc1
composite z-score [1]: -1.03
composite z-score [2]: -0.636
composite z-score [3]: 0.218
composite z-score [4]: -1.09
composite z-score [5]: -0.453
composite z-score [6]: -0.706
z-score [7]: 1.94
composite z-score [8]: -0.816
composite z-score [9]: -0.581
z-score [10]: -1.3 (inactive)

CC[C@H]1C2=C3C(CC[C@H]4C(OCc5ccc(F)cc5C(F)(F)F)OC[C@](C)([C@@H]34)N(C(=O)OC(C)(C)C)C2)C(COC(C)=O)C1COC(C)=O (stereo not given in full)
composite z-score [1]: 1.3
composite z-score [2]: 1.17
composite z-score [3]: 0.178
composite z-score [4]: 0.945
composite z-score [5]: 0.165
composite z-score [6]: -1.19
z-score [7]: 1.74
composite z-score [8]: -0.256
composite z-score [9]: 0.509
z-score [10]: 1.17 (inactive)

CO[C@H]1O[C@H](CO)[C@@H](OC(=O)Nc2cccc(F)c2)[C@H](OC(=O)c2cc3ccccc3[nH]2)[C@H]1OC(=O)c1cc2ccccc2[nH]1
composite z-score [1]: -0.371
composite z-score [2]: -0.486
composite z-score [3]: 0.23
composite z-score [4]: 0.836
composite z-score [5]: 0.498
composite z-score [6]: -0.234
z-score [7]: -0.68
composite z-score [8]: 0.379
composite z-score [9]: 0.513
z-score [10]: -0.635 (inactive)

COc1ccc([Si](C)(C)[C@H]2[C@H](CC(=O)N(CCO)Cc3ccccc3)O[C@@]3(C(=O)N(Cc4cccc(N5CCCCC5=O)c4)c4ccccc43)[C@@H]2C)cc1
composite z-score [1]: 1.13
composite z-score [2]: 0.694
composite z-score [3]: 0.18
composite z-score [4]: 0.267
composite z-score [5]: 0.724
composite z-score [6]: 1.23
z-score [7]: -0.153
composite z-score [8]: 0.931
composite z-score [9]: 0.311
z-score [10]: -1.55 (inactive)

COCCOC(=O)N1C(=O)[C@@]2(c3cc(C#CCNC(N)=O)ccc31)[C@H](C(N)=O)[C@H]1C(=O)O[C@H](c3ccccc3)[C@H](c3ccccc3)N1[C@@H]2c1ccc(O)cc1
composite z-score [1]: 1.78
composite z-score [2]: -0.767
composite z-score [3]: -0.284
composite z-score [4]: -0.424
composite z-score [5]: 0.994
composite z-score [6]: 0.287
z-score [7]: 0.222
composite z-score [8]: 0.115
composite z-score [9]: -0.113
z-score [10]: -2.19 (inactive)

CCCNC(=O)[C@@]1(Sc2ccc(C)cc2)CC(=O)N(Cc2cc(C(F)(F)F)cc(C(F)(F)F)c2)[C@@H]1c1ccc(CO)cc1
composite z-score [1]: 2.59
composite z-score [2]: -0.0696
composite z-score [3]: -0.251
composite z-score [4]: -0.452
composite z-score [5]: -0.245
composite z-score [6]: -0.375
z-score [7]: -0.328
composite z-score [8]: -0.675
composite z-score [9]: -0.037
z-score [10]: -0.297 (inactive)

Cc1ccc(S(=O)(=O)N2[C@@H](c3ccccc3)C(C(=O)O)=CC[C@H]2c2ccc(F)cc2)cc1
composite z-score [1]: 0.686
composite z-score [2]: 1.29
composite z-score [3]: 0.779
composite z-score [4]: 1.13
composite z-score [5]: 0.164
composite z-score [6]: -1.34
z-score [7]: -0.679
composite z-score [8]: 1.36
composite z-score [9]: 1.05
z-score [10]: 2.52 (inactive)

CCCCN1CC=CC23O[C@@H]4C=CCCOC(=O)C4[C@H]2C(=O)N(CCO)[C@@H]3C1=O (stereo not given in full)
composite z-score [1]: -1.17
composite z-score [2]: -0.513
composite z-score [3]: -0.634
composite z-score [4]: 0.213
composite z-score [5]: 0.407
composite z-score [6]: 1.79
z-score [7]: -0.9
composite z-score [8]: -0.614
composite z-score [9]: -0.0481
z-score [10]: 0.421 (inactive)

C=C(C(=O)CC[C@@H](OC(=O)c1ccccc1-c1ccccc1C(=O)O)c1cccc(OCCO)c1)C(C)C
composite z-score [1]: 0.256
composite z-score [2]: -0.481
composite z-score [3]: -0.285
composite z-score [4]: -0.0661
composite z-score [5]: 1.53
composite z-score [6]: 1.54
z-score [7]: 0.282
composite z-score [8]: 1.69
composite z-score [9]: 0.58
z-score [10]: -1.62 (inactive)

C=C(COC)/C(=C/C[C@@H](OC(=O)c1ccncc1)c1ccccc1OCCO)c1cnc2ccccc2c1
composite z-score [1]: 1.27
composite z-score [2]: 1.17
composite z-score [3]: 0.276
composite z-score [4]: 0.848
composite z-score [5]: 1.47
composite z-score [6]: 1.6
z-score [7]: 1.5
composite z-score [8]: 1.56
composite z-score [9]: 1.39
z-score [10]: -1.17 (inactive)

O=C1c2ccccc2[C@@]2(Cc3ccccc3N(CC(F)(F)F)C2=O)[C@H](c2ccc(CO)cc2)N1Cc1ccccc1
composite z-score [1]: -0.713
composite z-score [2]: -0.404
composite z-score [3]: -0.282
composite z-score [4]: -0.243
composite z-score [5]: 0.932
composite z-score [6]: 1.4
z-score [7]: -0.772
composite z-score [8]: 0.759
composite z-score [9]: 0.0111
z-score [10]: 0.746 (inactive)

C=CCNC(=O)[C@H]1[C@@H]2C(=O)O[C@@H](c3ccccc3)[C@@H](c3ccccc3)N2[C@@H](c2ccc(O)cc2)[C@]12C(=O)Nc1ccccc12
composite z-score [1]: 0.809
composite z-score [2]: 0.642
composite z-score [3]: -0.176
composite z-score [4]: 0.13
composite z-score [5]: 0.719
composite z-score [6]: 0.757
z-score [7]: 0.914
composite z-score [8]: -0.319
composite z-score [9]: -0.496
z-score [10]: -1.57 (inactive)

C#CCN(C(=O)OC(C)(C)C)[C@H](CO)c1ccccc1
composite z-score [1]: 0.137
composite z-score [2]: 0.266
composite z-score [3]: 0.0987
composite z-score [4]: -0.0218
composite z-score [5]: -0.0032
composite z-score [6]: 0.579
z-score [7]: -0.766
composite z-score [8]: 0.543
composite z-score [9]: -0.174
z-score [10]: 0.978 (inactive)

C=CCNC(=O)[C@H]1[C@@H]2C(=O)O[C@@H](c3ccccc3)[C@@H](c3ccccc3)N2[C@@H](c2ccc(O)cc2)[C@]12C(=O)Nc1ccc(C#CCC(C(=O)OC)C(=O)OC)cc12
composite z-score [1]: 2.01
composite z-score [2]: 1.08
composite z-score [3]: 0.144
composite z-score [4]: -0.078
composite z-score [5]: 0.636
composite z-score [6]: 0.497
z-score [7]: 0.243
composite z-score [8]: 0.0372
composite z-score [9]: -0.0126
z-score [10]: -1.37 (inactive)

CCCC=C(CCC)[C@@H](NC(=O)c1ccc(C(=O)OC)cc1)c1ccc(C(=O)OC)cc1
composite z-score [1]: -0.202
composite z-score [2]: 0.33
composite z-score [3]: 0.723
composite z-score [4]: 0.146
composite z-score [5]: 0.0388
composite z-score [6]: -1.47
z-score [7]: -0.699
composite z-score [8]: -0.799
composite z-score [9]: 0.315
z-score [10]: 1.3 (inactive)

O=C(NCCN1CCOCC1)[C@@H]1c2ccccc2C(=O)N(CC23CC4CC(CC(C4)C2)C3)[C@H]1c1ccc(CO)cc1
composite z-score [1]: 2.06
composite z-score [2]: 1.25
composite z-score [3]: 0.211
composite z-score [4]: 0.962
composite z-score [5]: 0.99
composite z-score [6]: 0.424
z-score [7]: 1.26
composite z-score [8]: 0.357
composite z-score [9]: 1.17
z-score [10]: 0.733 (inactive)

Cc1ccc(S[C@]2(C(=O)NCC(C)C)CC(=O)N(C(C)C)[C@@H]2c2ccc(CO)cc2I)cc1
composite z-score [1]: -1.38
composite z-score [2]: -0.807
composite z-score [3]: -0.0038
composite z-score [4]: -0.942
composite z-score [5]: -0.888
composite z-score [6]: 0.101
z-score [7]: -0.294
composite z-score [8]: -1.16
composite z-score [9]: -0.353
z-score [10]: -0.965 (inactive)

CN1C(=O)C2CC=C(C3=CCO[C@@H]3[C@H]3CCCN3S(=O)(=O)c3ccccc3[N+](=O)[O-])CC2C1=O (stereo not given in full)
composite z-score [1]: -0.354
composite z-score [2]: -0.342
composite z-score [3]: -0.244
composite z-score [4]: 0.533
composite z-score [5]: 0.0289
composite z-score [6]: 0.159
z-score [7]: 0.0911
composite z-score [8]: -0.106
composite z-score [9]: -0.0718
z-score [10]: 0.294 (inactive)

CC[C@@H](O[Si](C#C[Si](C(C)C)(C(C)C)C(C)C)(C(C)C)C(C)C)c1cn([C@H](C)c2ccccc2)nn1
composite z-score [1]: 0.176
composite z-score [2]: 0.57
composite z-score [3]: 0.0506
composite z-score [4]: -0.0116
composite z-score [5]: 0.548
composite z-score [6]: 0.335
z-score [7]: -0.213
composite z-score [8]: 0.573
composite z-score [9]: 0.094
z-score [10]: -0.268 (inactive)
